Assay results published in PubChem BioAssay AID651636 (Sanford-Burnham Center for Chemical Genomics, 2012).
About 3,000 (0.83%) of roughly 360,000 compounds were called active. Cut-off read from the data, not from the text of the source: active = inhibition above about 38%; inactive = the rest. Shown is part of a subset that was picked to be rich in actives.

molecular target: G-protein coupled receptor 183 (Homo sapiens) (UniProt P32249); test: EBI2 receptor antagonists, beta-arrestin recruitment, primary screen, cell-based, luminescence, 7a,25-OHC stimulation, uHTS (AID 651636); conditions: 7a,25-OHC stimulated, at 5 µM, stronger effect = higher value;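 note: enzyme fragment complementation signal reports receptor beta-arrestin coupling in cells; 0% = agonist plus DMSO wells and 100% = wells without agonist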
Sequence (P32249 whole entry, looked up, the tested form may be a part): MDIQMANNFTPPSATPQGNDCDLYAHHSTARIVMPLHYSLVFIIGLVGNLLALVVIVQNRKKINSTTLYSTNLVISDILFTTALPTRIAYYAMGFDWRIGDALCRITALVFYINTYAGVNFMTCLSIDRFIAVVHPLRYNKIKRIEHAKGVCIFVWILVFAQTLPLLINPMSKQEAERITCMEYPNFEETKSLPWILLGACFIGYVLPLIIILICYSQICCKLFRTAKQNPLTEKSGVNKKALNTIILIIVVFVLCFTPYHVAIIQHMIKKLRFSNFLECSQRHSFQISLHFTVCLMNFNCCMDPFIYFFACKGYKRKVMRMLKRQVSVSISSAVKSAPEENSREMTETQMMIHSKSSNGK

Row | SMILES | inhibition
1 | CCCCN=C1C([N+](=O)[O-])=CC=C2C1=NC1(CCCCC1)N2O | 68.4% (active)
2 | CC1(C(=O)NCc2ccccc2)CSCC(=O)N1CCCn1ccnc1 (configuration not stated) | 4.35% (inactive)
3 | Cc1cccc2cc3c(N)c(C(=O)N4CCCc5ccccc54)sc3nc12 | 76.1% (active)
4 | O=C(C[C@H]1CC[C@@H](NC(=O)c2ccncc2)[C@@H](CO)O1)NCC1CC1 | -1.01% (inactive)
5 | CN1C[C@@H](CO)O[C@@H](n2cnc3c(N4CCN(CCO)CC4)ncnc32)C1 | 5.76% (inactive)
6 | COc1ccc(S(=O)(=O)N2CCOCC2)cc1C(=O)NC1CCCCC1 | 3.75% (inactive)
7 | Cc1ccc(S(=O)(=O)N2CCN(CC(=O)N/N=C/c3ccc(Br)s3)CC2)cc1 | 66.9% (active)
8 | O=C(C(c1ccccc1)c1ccccc1)N1CCN(CC(O)COc2ccccc2)CC1 (configuration not stated) | 53.5% (active)
9 | CCOC(=O)N1CCN(S(=O)(=O)c2ccc(Br)cc2)CC1 | 8.56% (inactive)
10 | CC[C@@H]1Cc2cc(O)ccc2C2=C1c1ccc(O)cc1C[C@H]2CC | 49.4% (active)
11 | COc1ccc(NC(=S)N2N=CCC2c2ccccc2)cc1 (configuration not stated) | 3.93% (inactive)
12 | O=C(c1ccc(-n2cnnn2)cc1)N1CCN(C(c2ccccc2)c2ccccc2)CC1 | 79% (active)
13 | O=C(O)/C=C/C(=O)NNc1ccc([N+](=O)[O-])cc1 | -16.6% (inactive)
14 | CCCCOCCCNC(=O)C[C@@H]1C[C@@]2(C(=O)OC)CCCCC=C2N(CCC2=CCCCC2)C1=O | 3.92% (inactive)
15 | Cc1ccc(S(=O)(=O)NCCSC(C)(C)C)cc1 | -0.527% (inactive)
16 | O=C(Nc1ccccc1Cl)/C(Cl)=C(\Cl)S(=O)c1ccccc1 (configuration not stated) | 59.7% (active)
17 | Cc1ccccc1C(=O)NCC(c1ccco1)N1CCc2ccccc21 (configuration not stated) | 6.76% (inactive)
18 | O=C(NCCc1ccccc1Cl)C1CCC(=O)N(CCCc2ccccc2)C1 (configuration not stated) | 8.34% (inactive)
19 | COc1ccc(C(c2nnnn2C2CCCC2)N2CCN(C/C=C/c3ccccc3)CC2)cc1 (configuration not stated) | 54.1% (active)
20 | COc1ccccc1N1CCN(C(=O)c2cc(-c3ccc(Br)cc3)on2)CC1 | 50% (active)
21 | COc1ccc(C(c2nnnn2C2CCCCC2)N2CCN(c3ccccc3F)CC2)cc1 (configuration not stated) | 31.1% (inactive)
22 | CCCn1nc(C(=O)N2CCCc3ccccc32)c2ccccc2c1=O | 14.1% (inactive)

Row | SMILES | inhibition
23 | N#Cc1ccc(C(c2nnnn2CCc2ccccc2)N2CCCCCC2)cc1 (configuration not stated) | 50.2% (active)
24 | Cc1c(C)c2ccc(OCC(=O)N3CCN(c4cccc(Cl)c4)CC3)cc2oc1=O | 11.5% (inactive)
25 | COc1ccc(CNC(=O)CN(c2ccc(OC)c(Cl)c2)S(=O)(=O)c2ccc(C)cc2)cc1 | 42% (active)
26 | CC(Sc1nncn1C)C(=O)Nc1ccccc1-c1ccccc1 (configuration not stated) | -4.03% (inactive)
27 | CCN(Cc1ccncc1)C(=O)c1cccc(S(=O)(=O)N2CCOCC2)c1 | -5.08% (inactive)
28 | COC(=O)c1ccc(CN(c2ccccc2OC)S(=O)(=O)c2cccs2)o1 | 7.2% (inactive)
29 | O=C1C=C(c2cccc(Br)c2)C[C@@H](c2ccc(F)cc2)C1 | 36.7% (inactive)
30 | CC1=C/C(=N\OS(=O)(=O)c2ccccc2)C=CC1=O | -17.6% (inactive)
31 | COc1ccc(NC(=O)C[C@H]2C(=O)N(CCc3ccccc3)C[C@@H]2C)cc1 | 2.26% (inactive)
32 | O=C(OCc1nnc(-c2ccccc2)o1)c1cc(=O)[nH]c2ccccc12 | -5.82% (inactive)
33 | CC1=C(C(=O)N(C(C)C)C(C)C)CC(CC(=O)NCC2CCCCC2)C(=O)N1Cc1ccccc1 (configuration not stated) | 3.31% (inactive)
34 | CCCCCCCCN1C(=O)[C@H](CC(=O)NCC23CC4CC(CC(C4)C2)C3)C[C@@]2(C(=O)OC)CCCCC=C12 | 8.12% (inactive)
35 | O=C(COc1ccc(Cl)cc1)NCCSc1ccccc1 | 26.9% (inactive)
36 | Nc1ccn(CC(=O)N2CCN(c3ccccn3)CC2)c(=O)n1 | -9.67% (inactive)
37 | Cc1nc(-c2ccc(Cl)cc2)sc1C(=O)CBr | 10.7% (inactive)
38 | CC(C)c1cc(Cn2c3ccccc3c(=O)n2C(C)Cn2cc(C3CC3)nn2)on1 (configuration not stated) | -7.98% (inactive)
39 | CCn1c(=S)sc2c(=O)n(CC(=O)Nc3ccc(OC)cc3)c(C)nc21 | 1.99% (inactive)
40 | COc1ccc(NC2CC(=O)N(C)C2=O)cc1 (configuration not stated) | -2.09% (inactive)
41 | COC(=O)c1ccc(NC(=O)CSc2nnc(Cc3cccn3C)n2-c2ccc(F)cc2)cc1 | -2.09% (inactive)
42 | CC(=O)c1ccc(S(=O)(=O)N2CCC(Oc3ccc(-n4cnnn4)cc3)CC2)cc1 | 2.61% (inactive)
43 | COc1ccc(S(=O)(=O)N2CCCCC2)cc1NC(=O)c1cc([N+](=O)[O-])ccc1N1CCOCC1 | 15.7% (inactive)
44 | O=C(CSCc1ccc([N+](=O)[O-])cc1)NCCSCc1ccccc1 | 3.17% (inactive)

Row | SMILES | inhibition
45 | N#CC(=C1CCCC1)c1nc(-c2ccc(Cl)cc2)cs1 | 54.1% (active)
46 | CC1CCCN(CC(=O)Nc2cc(Cl)ccc2Oc2ccccc2)C1 (configuration not stated) | 6.08% (inactive)
47 | FC(F)(F)Oc1ccccc1C(c1nnnn1C1CCCCC1)N1CCN(C/C=C/c2ccccc2)CC1 (configuration not stated) | 70.3% (active)
48 | Cc1ccc(-n2nc(-c3ccco3)cc2C(=O)NCc2cccnc2)cc1 | 7.84% (inactive)
49 | CCNC(=S)N1CCC(c2nc3cc(C)c(C)cc3[nH]2)CC1 | -8.84% (inactive)
50 | COC(=O)c1cccc([N+](=O)[O-])c1CS(=O)(=O)c1ccc(C)cc1 | -6.03% (inactive)
51 | C=CC[C@H](CC(=O)N(CCO)Cc1ccccc1)C(=O)N[C@@H](COC(=O)[C@@H](CC=C)Cc1ccc(F)cc1)Cc1ccccc1 | 27% (inactive)
52 | Cc1ccn2c(=O)c(C(=O)NCCC3=CCCCC3)c(O)nc2c1 | -7.12% (inactive)
53 | COc1cc(/C=C(/NC(=O)c2ccccc2)C(=O)Nc2cccc(O)c2)c([N+](=O)[O-])cc1OC | 5.05% (inactive)
54 | CCCCCN1CC(O)=C(c2nc(-c3ccc(Cl)cc3)cs2)C1=N | -3.67% (inactive)
55 | Cc1ccc(CSCCNC(=O)CN(c2ccc(F)cc2)S(C)(=O)=O)cc1 | 59% (active)
56 | COc1ccc(O)c(/C=N/N=C/c2cccc([N+](=O)[O-])c2)c1 | 1.28% (inactive)
57 | CCN(CC)c1ccc(S(=O)(=O)N2CCCCC2)cc1NC(=O)C1=COCCO1 | 1.67% (inactive)
58 | CCCCNC(=S)N/N=C1\CCCCc2ccccc21 | 6.96% (inactive)
59 | COCCNc1nc2nonc2nc1N(C)Cc1ccc(C)cc1 | -3.45% (inactive)
60 | O=C(Nc1ncc2c(n1)CC(c1ccco1)CC2=O)c1ccc(Cl)cc1 (configuration not stated) | 41.8% (active)
61 | COc1cc2c(cc1NC(=O)CN1CCN(S(=O)(=O)c3ccc(F)cc3)CC1)oc1ccccc12 | 3.04% (inactive)
62 | COc1ccc([C@H]2CC(=O)C=C(c3ccc(CO)cc3)C2)cc1 | 29.6% (inactive)
63 | CCNC(=S)N1CCN(S(=O)(=O)c2ccc(Cl)s2)CC1 | -5.4% (inactive)
64 | CCC(C(=O)NC1CCCCC1)N(C(=O)c1snc(C(N)=O)c1N)c1ccc(OC)cc1OC (configuration not stated) | 8.28% (inactive)
65 | CCCCOCCCNC(=O)C[C@@H]1C[C@@]2(C(=O)OCC)CCCC=C2N(CCC2=CCCCC2)C1=O | 1.45% (inactive)
66 | COc1ccc(CN(Cc2ccco2)S(=O)(=O)c2ccc(S(=O)(=O)N3CCCC3)cc2)cc1 | -7.47% (inactive)

Row | SMILES | inhibition
67 | Cn1cc[n+](C)c1COc1ccc(C=O)cc1 | -3.22% (inactive)
68 | CC(=O)c1ccc(OCC(O)CN2CCN(S(=O)(=O)c3cccc(Br)c3)CC2)cc1 (configuration not stated) | 40.3% (inactive)
69 | CC(=O)Nc1ccc(SCC(=O)Nc2ccccc2Oc2ccccc2)cc1 | 6.4% (inactive)
70 | COc1ccccc1N1CCN(C(=O)C(=O)N/N=C/c2ccccc2F)CC1 | 2.46% (inactive)
71 | CCn1c(N)c(Br)c(=O)[nH]c1=O | -5.96% (inactive)
72 | CCOP(=O)(OCC)C(Cc1ccccc1)N=C(c1ccccc1)c1ccccc1 (configuration not stated) | 23.7% (inactive)
73 | CC(C)Oc1ccc(C(=O)NC(C)(C)CO)cc1 | -14.5% (inactive)
74 | O=C(Nc1cccc(S(=O)(=O)NC2=NCCC2)c1)C1CCCCC1 | -4.45% (inactive)
75 | Cc1ccc(OCCNC(=O)CCNS(=O)(=O)c2ccc(Br)cc2)cc1 | 45.9% (active)
76 | O=C(C1CCN(S(=O)(=O)c2cnc[nH]2)CC1)N1CCN(Cc2ccc3c(c2)OCO3)CC1 | -0.0388% (inactive)
77 | CCCCn1nnnc1C(c1cc2ccccc2o1)N(C)Cc1ccc(Cl)c(Cl)c1 (configuration not stated) | 15.8% (inactive)
78 | CCN(CC)S(=O)(=O)c1ccc(Cl)c(C(=O)NC(C)C(c2cccs2)N2CCCC2)c1 (configuration not stated) | -5.7% (inactive)
79 | Cc1cccc(NS(=O)(=O)c2ccc(C)c(C(=O)NCc3cccnc3)c2)c1 | -2.61% (inactive)
80 | CCOC(=O)/C=C/CN(C(=O)OC(C)(C)C)S(=O)(=O)N1CC=CC1 | 0.259% (inactive)
81 | CCOc1ccc(/C=C/C(=O)N(CC)CC(=O)NCc2cccs2)cc1OC | 2.03% (inactive)
82 | O=C(NCc1ccc(F)cc1)C1CCN(C(=O)Nc2ccc(F)cc2)CC1 | 16% (inactive)
83 | CCn1c(SCC(=O)NNC(=O)c2ccc(OC)cc2)nnc1C(C)C | 12.9% (inactive)
84 | COc1cccc(N(CC(=O)NC2CCCC2)C(=O)Cn2nnc(-c3ccc(C)cc3)n2)c1 | 7.66% (inactive)
85 | CCOC(=O)N1CCN(C(=O)COc2ccc(Br)cc2)CC1 | 89% (active)
86 | CCC(c1nnc(SCC(=O)NNC(=O)c2ccccc2)n1Cc1ccccc1)N(C)C (configuration not stated) | 72.7% (active)
87 | CCN(CCCNC(=O)CSc1cc(=O)n(C)c2cc(Cl)ccc12)Cc1ccccc1 | 8.14% (inactive)
